Source: PubChem BioAssay
The sample as a whole holds a higher share of hits than the screen did.
Pf Dd2 growth – blocks in vitro growth of P. falciparum Dd2; P. falciparum Dd2 growth, SYBR Green, 72 h; Potency, µM (top dose mostly 28.9 µM), most hits filed as inhibitors; 120,000 compounds, 4.3% hits; active = well fitted inhibition curve with a large enough effect; note: nearly all actives have a fitted effect of over 65% in size
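Readout: SYBR Green fluorescence, 485 nm excitation, 535 nm emission, after ~16 h lysis at 37C. Before that, Dd2-infected red cells (2.5% hematocrit) grew 72 h with compound, 29 uM top final concentration.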
Each line names hits and unclear results; the compound was inactive in the other large screens.

Cc1c(Cl)cccc1-n1ncc(C(=O)N2CCN(C)CC2)c1C1CCN(C(=O)OC(C)(C)C)CC1	none
O=C1CCN(S(=O)(=O)c2ccccc2)CCCN(C(=O)CC2CCCCC2)CCN1	none
COc1cc(/C=C/CN2CC(=O)N(C(C)C)CC(OCc3noc(C)n3)C2)ccc1O (configuration not stated)	none
O=C(Nc1cccc(-c2nnc3n2CCCC3)c1)C1CCCC1	none
COc1cc2c(cc1OC)CN(C1CCCN(Cc3c(O)cccc3OC)C1)CC2 (configuration not stated)	Pf Dd2 growth 10µM
CCn1ncc(N2CCCC(CC(=O)NCCc3ccccc3)C2)cc1=O (configuration not stated)	none
Cc1ccc2cc(CCC(=O)NCCCN(C)C)c(=O)[nH]c2c1	none
COc1ccc(OCC(=O)Nc2c(C(=O)N3CCN(c4ccccc4)CC3)oc3ccccc23)cc1	Pf Dd2 growth 11µM
CC(=O)Nc1ccc(CN2CC3(C2)C(=O)N(Cc2ccc(C)o2)C(=O)[C@@H]2C[C@@H](O)CN23)cc1	none
O=C(NCCC1CCN(C(=O)Nc2ccc(F)cc2F)CC1)c1cccc(F)c1	none
COc1ccc(C2Cn3nnc(-c4nc(-c5ccc(OC)c(F)c5)no4)c3CO2)cc1 (configuration not stated)	none
Cc1cccn2c(CNC(=O)CCc3cc4n(n3)CCCNC4)cnc12	none
CCOC(=O)N1CCC(NC(=O)c2cnn(-c3ccc(F)cc3F)c2C2CCN(C(=O)OC(C)(C)C)CC2)CC1	Pf Dd2 growth 3.5µM
COCC1CN(C(C)=O)CC12CCN(Cc1c[nH]c3ccccc13)CC2 (configuration not stated)	none
CN1c2cc(C(=O)Nc3cccc(OC(F)(F)F)c3)ccc2C(=O)N2CCCCC21 (configuration not stated)	none
COC(=O)c1c(NC(=O)c2ccc(S(=O)(=O)N3CCC(C)CC3)cc2)sc2c1CCN(C)C2	none
Cc1ccc(Nc2c(-c3cccnc3)nc3ccc(C)cn23)cc1	none
O=C(NCCc1ccccc1)N1CCC(Oc2ccc(-c3noc(C4CC4)n3)cc2)C1 (configuration not stated)	none
O=C1CC(C(=O)O)C2(CCN(C(=O)c3ccc4c(c3)OCO4)CC2)N1 (configuration not stated)	none
CCOc1cc(=O)n2c(c1C(=O)Nc1ccc(F)c(Cl)c1)CCCC2	none
COc1ccc(Cn2ccc3nc(C)c(C(=O)N4CCN(c5ccccc5)CC4)cc3c2=O)cc1	none
CC(=O)N1Cc2ccccc2CC2(CCN(Cc3ccncc3)C2)C1 (configuration not stated)	none
COc1ccc(CCN2CCC(CN(C)C(=O)C3CCCCO3)CC2)cc1 (configuration not stated)	none
O=c1n(Cc2cc(F)cc(F)c2)nc2n1CCCCC2	none
Cc1ccc(-c2nc(C)c(C(=O)Nc3ccc4c(c3)C(=O)N3CCC[C@H]3C(=O)N4)s2)cc1	none
Cc1nc(N)nc(C)c1CC(=O)N1CCn2nc(C(O)CO)cc2C1 (configuration not stated)	none
Cc1ccc(N2C(=O)CSC23C(=O)N(CC(=O)Nc2ccc(C(C)C)cc2)c2ccccc23)cc1C (configuration not stated)	Pf Dd2 growth 13µM
COCCC(=O)N1CCC2(CC1)NCCc1c2[nH]c2ccccc12	none
CC(C)(C)CN1CCOC[C@H]1c1ncc(-c2ccccc2)[nH]1	none
CC(C)(C)C1CCc2c(sc(NC(=O)c3ccncc3)c2C(=O)Nc2ccccc2Cl)C1 (configuration not stated)	none
CCn1cc(C(=O)N2CCc3nc(NC)nc(C(=O)N4CCCC4)c3C2)c(C)n1	none
Cc1ccc(C2Cn3nnc(C(=O)N4CCC(C(=O)Nc5ccc(Cl)c(C)c5)CC4)c3CO2)cc1 (configuration not stated)	none
CCN(CC1CCCO1)C(=O)C1CCN(c2nc(-c3ccccc3)nc3c2CCC3)CC1 (configuration not stated)	Pf Dd2 growth 11µM
CC1CCN(c2ccc(CNC(=O)CC3=C4CCCCC4N(C)C3=O)cc2)CC1 (configuration not stated)	Pf Dd2 growth 10µM
CC[C@H]1CN(C(=O)Nc2cccc(OC)c2)CC[C@H]1CC(=O)NCc1cccnc1	none
Cc1ccc2nc(-c3cccc(NC(=O)CSc4ccc(Cl)cc4)c3)oc2c1	Pf Dd2 growth 11µM
Cc1ccc(Cl)c(C(=O)N2CCC3(CC2)[C@H](O)C[C@@H]3OCCO)c1	none
CNC(=O)c1cccc(-c2cnc(Nc3ccc(F)c(Cl)c3)c3c2CCO3)c1	Pf Dd2 growth 11µM
Cc1ccc(NC(=O)CN2C(=O)c3ccccc3Sc3ccc(C(=O)N4CCOCC4)cc32)cc1C	none
